Assay outcomes as filed in PubChem.
CYP2C9 activ = CYP2C9 (human) activation; P11712; recombinant CYP2C9, luciferin-H conversion, luminescence; stronger effect = higher value; factor 1 = untreated enzyme, 0 = blocked; AID 1024; 96,000 compounds, 1.4% hits; activation factor at 5 µM;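 active means activation factor of 2 or more for CYP2C9 at a 5 µM dose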;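 further: 0 = sulfaphenazole-blocked wells and 1 = vehicle-only wells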
CYP2C19 activ = cytochrome P450 2C19 (human) activation; P33261; recombinant CYP2C19, luciferin-H EGE luminescence; stronger effect = higher value; 0 = fully inhibited enzyme, 1 = untreated enzyme; activation factor at 5 µM; 96,000 tested, under 10 active; AID 1025;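 active means activation factor of at least 2 at 5 µM in the primary screen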;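 further: 0 = wells with 2.5 mM tranylcypromine and 1 = vehicle-only wells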
Target sequence (P33261 whole entry, looked up): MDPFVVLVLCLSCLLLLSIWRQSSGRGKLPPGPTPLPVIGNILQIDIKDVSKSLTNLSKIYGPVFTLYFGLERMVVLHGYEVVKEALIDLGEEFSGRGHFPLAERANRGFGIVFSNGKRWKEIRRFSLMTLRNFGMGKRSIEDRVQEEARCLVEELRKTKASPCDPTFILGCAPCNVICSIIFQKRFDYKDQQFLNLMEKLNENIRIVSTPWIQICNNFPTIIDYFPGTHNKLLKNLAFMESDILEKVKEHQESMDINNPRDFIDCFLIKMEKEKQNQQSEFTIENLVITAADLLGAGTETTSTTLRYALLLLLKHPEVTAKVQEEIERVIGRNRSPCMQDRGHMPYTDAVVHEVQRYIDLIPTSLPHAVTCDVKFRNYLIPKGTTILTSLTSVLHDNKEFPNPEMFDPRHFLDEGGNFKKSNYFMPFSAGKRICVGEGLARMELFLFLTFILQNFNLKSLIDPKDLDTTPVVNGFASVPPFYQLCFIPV
CYP2C9 inhib = inhibitors of human CYP2C9; CYP2C9 Supersomes, luciferin-H conversion, luminescence; 96,000 compounds, 20% hits; inhibition, % at 5 µM;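 active means blocking of liver enzyme CYP2C9 beyond about 50% at 5 µM, limit read from the data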
Cav32 inh = inhibitors of human Cav3.2 T-type calcium channel; Cav3.2-expressing cells, Fluo-4 calcium fluorescence FDSS; stronger effect = lower value; O95180; 100,000 compounds, 4% hits; B-score at 10 µM;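 active means single-dose well whose peak fluorescence ratio is a statistical outlier from its plate by either plate-standardised score or position-corrected B-score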
CYP2C19 inhib = human CYP2C19 inhibition; AID 778; CYP2C19 Supersomes, luciferin-H EGE luminescence, 30 min; inhibition, % at 5 µM; 96,000 compounds, 21% hits;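 active means CYP2C19 inhibition above a set limit at 5 µM in the primary screen, cut at about 50% in these data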;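 further: plate controls were negative control wells for no effect and 2.5 mM tranylcypromine positive control for full effect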
The depositor's hits bear a star; . = no result given. Compounds with a hit are over-represented: about 27% of the library has one in this group of screens.

SMILES | CYP2C9 activ | CYP2C19 activ | CYP2C9 inhib | Cav32 inh | CYP2C19 inhib
CCCCn1c(=O)n(CC(=O)Nc2ccc(OC)c(Cl)c2)c(=O)c2c1nc(CO)n2CCC | 0.1 | 0.2 | 90* | -5.5* | 79*
Cc1ccnc(NC(=O)C2CCCN(S(=O)(=O)c3cnc[nH]3)C2)c1 (centres undefined) | 0.4 | 0.6 | 58* | 0.57 | 44
CCOC(=O)c1cnc(C(C)(C)C)[nH]c1=O | . | . | . | 0.34 | .
Cc1ccccc1-c1nnn(CC(=O)N2CCN(S(=O)(=O)c3ccc(Cl)cc3)CC2)n1 | 0.8 | 0.4 | 20 | . | 62*
CCOC(=O)c1cccc(S(=O)(=O)N(CCO)Cc2cc3cc(OC)ccc3[nH]c2=O)c1 | 0.9 | 0.4 | 12 | 0.66 | 56*
Cc1c(CCCC(=O)O)sc(N)c1C(=O)c1cccc(C(F)(F)F)c1 | . | . | . | -0.88 | .
CC1CCCC(C)N1C(=O)CSc1nnc(C2CCCCC2)o1 (centres undefined) | 0.9 | 0.4 | 12 | 0.29 | 59*
CCOc1ccc(-c2nnn(CC(=O)Nc3ccccc3OC)n2)cc1OCC | 0.8 | 0.8 | 22 | 0.67 | 23
Cc1cccc(C)c1OCC(=O)N=Nc1c(O)[nH]c2ccc(Br)cc12 | 0.1 | 0.7 | 88* | . | 33
CCN(CC)CC(=O)N1N=C(c2cccs2)CC1c1ccco1 (centres undefined) | 1 | 1 | 3 | 0.88 | 4
Cc1cc(Cl)cc(Br)c1OCCCN1C(=O)NC(C)(C)C1=O | 0.6 | 0.1 | 39 | -1.8 | 90*
CCCN1Cc2cccc(C(=O)NC(C)c3cccs3)c2C1=O (centres undefined) | 0.7 | 0.8 | 30 | 0.85 | 23
COc1ccc(C(=O)OCC(=O)Nc2ccc(F)c(F)c2F)cc1OC | 1 | 0.9 | -1 | 0.015 | 12
Cc1ccc(NC(=O)CSc2nc3ccccc3c3nc(CCc4c(C)n[nH]c4C)nn23)cc1F | 0.4 | 1 | 56* | -1.2 | -2
Cc1cccc(C)c1NC(=O)/C(=C/c1ccco1)c1ccccc1 | 0.3 | 0.6 | 70* | -8.6* | 43
O=C(Nc1ccc2c3c(cccc13)CC2)c1ccc(Br)o1 | 1.4 | 1 | -36 | . | -3
CCn1cnc2c1c(=O)n(Cc1nnc3n1-c1ccccc1SC3)c(=O)n2Cc1ccccc1 | 0.8 | 0.7 | 25 | 1.4 | 28
Fc1ccc2c(c1)C(c1ccncc1)=NNC(c1cccnc1)=N2 | 0.5 | 0.5 | 54* | -0.057 | 51*
CCn1nc(C(=O)OCc2c(C)noc2C)c2ccccc2c1=O | 0.2 | 1.4 | 76* | 0.41 | -35
CCNS(=O)(=O)c1ccc(Br)c(OC)c1 | 2.2* | 0.7 | -116 | 0.43 | 29
CC(=O)c1c(C(C)=O)c(C)n(NC(=O)c2cccnc2)c1C | 0.9 | 1 | 7 | 0.0071 | -3
COCCCNC(=O)COc1ccc(Cl)c(C)c1 | 1.1 | 0.2 | -6 | . | 84*
Cc1noc(C)c1S(=O)(=O)N(CC(=O)N1CCCC1)c1ccc(C(C)C)cc1 | 0.8 | 0.6 | 22 | -1.3 | 40
CCCn1c(=O)c(C(=O)Nc2ccccc2C(=O)OCC)c(O)c2ccccc21 | 1 | 1.1 | 2 | 0.043 | -8
Cc1nn(C)c(C)c1CN(C)C(=O)CCCC(=O)O | . | . | . | 0.59 | .
SMILES | CYP2C9 activ | CYP2C19 activ | CYP2C9 inhib | Cav32 inh | CYP2C19 inhib
CCn1cc(C(=O)NCc2ccco2)c(=O)c2cc(S(=O)(=O)N3CC(C)CC(C)C3)ccc21 (centres undefined) | 0.4 | 0.9 | 58* | -8.1* | 9
Cc1cccc(C)c1NC(=O)C1(N(Cc2ccco2)C(=O)c2ccccn2)CCCC1 | 0.4 | 0.6 | 63* | -1.4 | 41
COC(=O)C1=C(N)Oc2cc(C)n(CCN3CCOCC3)c(=O)c2C1c1cccnc1 (centres undefined) | 0.7 | 0.3 | 30 | 0.67 | 71*
O=C(O)CCC(=O)N1CCc2cc(S(=O)(=O)NC3CCCC3)ccc21 | 1.1 | 1.2 | -7 | -4.2 | -16
COc1ccc(-c2nc(-c3ccccc3)c(-c3cc([N+](=O)[O-])ccc3C)[nH]2)cc1OC | 0.6 | 0.7 | 40 | -1.3 | 30
c1ccc(-n2ncc3c(N4CCN(CCOc5cccc6ccccc56)CC4)ncnc32)cc1 | 0.2 | 0.5 | 76* | -1.4 | 48
COC(=O)c1cccc(Nc2cc(C)nc(-c3ccccc3O)n2)c1 | 0.9 | 1.1 | 9 | -1.2 | -8
CC(NC(=O)NC1CCCCC1)C(c1cccs1)N1CCOCC1 (centres undefined) | . | . | . | 0.088 | .
CC(=O)N1CCC(N(CCN2CCOCC2)C(=O)Nc2ccc(Cl)c(Cl)c2)CC1 | . | . | . | 0.81 | .
COc1cc(OC)c(C2CC(=O)N3CN(c4ccccc4)CSC3=C2C#N)cc1OC (centres undefined) | 0.6 | 0.9 | 38 | 0.18 | 15
Cc1ccc(C(=O)C(NC(=O)c2ccco2)N2CCOCC2)cc1 (centres undefined) | 0.9 | 0.7 | 8 | -2 | 31
N#Cc1c(NC(=O)CSc2nc(-c3ccco3)cc(C(F)(F)F)n2)sc2c1CCCC2 | 0.8 | 1 | 24 | -0.045 | 1
CCc1nnc(NCn2nc(C)cc2C)s1 | 1 | 0.8 | 2 | -0.53 | 18
Cc1nc(CCN2C(=O)c3ccccc3C2=O)cs1 | 0.8 | 0.3 | 19 | 0.52 | 70*
CC1=C(C(=O)OCC2CCCO2)C(c2ccccc2)NC(=O)N1 (centres undefined) | 0.8 | 0.4 | 18 | 1 | 62*
O=C(COC(=O)c1cc(-c2cccs2)nc2ccccc12)NCc1ccco1 | 0.1 | 0.5 | 90* | -0.064 | 54*
CCCCNC(=O)c1onc(CSc2cccc(OCC)c2)c1C(=O)O | 0.1 | 0.7 | 92* | -1 | 28
Cc1nnc(C)n1/N=C/c1ccc(O)cc1 | 0.9 | 1 | 10 | -0.76 | -2
O=C(NCC(=O)N(c1cccc(F)c1)C(C(=O)NCC1CCCO1)c1ccccc1)c1ccco1 (centres undefined) | 1.1 | 1.1 | -13 | 0.7 | -13
O=C(O)COCC(=O)Nc1ccc2c(c1)CCC2 | 1.1 | 1.1 | -14 | 0.72 | -10
COc1ccc(C(=O)NCCNC(=O)c2cc(OCC(F)(F)F)ccc2OCC(F)(F)F)cc1 | 0.9 | 1 | 10 | 0.014 | -3
CCCCn1cnc2c(cnn2-c2ccc(F)cc2)c1=O | 0.4 | 0.6 | 56* | 0.24 | 43
C/C=C\C=C\C(=O)N1CC2(CC(c3cccc(NC(=O)CC)c3)=NO2)C[C@H]1C(N)=O (some centres undefined) | . | . | . | 1.4 | .
CCOc1ccc(N(CC(=O)NC(C)(C)C)C(=O)c2ccco2)cc1 | 0.1 | 0.8 | 90* | -0.022 | 22
NC(=O)c1ccccc1Nc1nc(NCCO)nc(N2CCCC2)n1 | . | . | . | 1 | .
CC(C)CC(NC(=O)c1ccco1)C(=O)Nc1ccc2c(c1)OCCO2 (centres undefined) | 0.9 | 0.8 | 14 | 1.5 | 18
COc1ccc(CNC(=O)/C=C/c2cc([N+](=O)[O-])ccc2OC(F)F)cc1OC | 2.1* | 0.7 | -108 | -0.17 | 29
